Assay [1] can be described thus: rapamycin-like changes in RPL19A-GFP expression – cell-based, S. cerevisiae, multiplex flow cytometry, primary screen (AID 1862; in the data active = percent of DMSO control GFP below about 86%;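 also: lower values mimic rapamycin by blocking the RPL19A rise seen in DMSO cells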). The settings on record: S. cerevisiae RPL19A-GFP strain, flow cytometry fluorescence, 3 h; at 10 µM; stronger effect = lower value.
Assay [2] can be described thus: TOR pathway GLN3 branch reporter MEP2-GFP changes – S. cerevisiae, multiplex flow cytometry, primary screen (AID 1867;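 active = GFP response, as percent of the DMSO control, above the screen-wide mean plus 3 SD, about 139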;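 also: median GFP channel fluorescence of barcode-gated MEP2-GFP cells measured by flow cytometry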). The settings on record: S. cerevisiae MEP2-GFP strain, 3 h, at 10 µM, stronger effect = higher value, 100% means same as DMSO wells. (In flow cytometry, cells or beads pass a laser one at a time.)
Assay [3] can be described thus: TOR pathway RTG branch CIT2 reporter changes – S. cerevisiae, GFP fusion, multiplex flow cytometry, primary screen (AID 1870;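 active = percent response above a set limit, the screen-wide mean plus 3 SD, cut at about 130% in these data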;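 also: barcoded CIT2-GFP strain pooled with four other GFP strains with rapamycin as positive control; median GFP fluorescence per well over plate mean of DMSO wells so 100% = DMSO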). The settings on record: S. cerevisiae CIT2-GFP expression, 3 h, at 10 µM, stronger effect = higher value.
Assay [4] can be described thus: TOR pathway LAP4-GFP level changes – S. cerevisiae, multiplex flow cytometry, primary screen (AID 1873). The settings on record: S. cerevisiae LAP4-GFP expression, 3 h, at 10 µM, stronger effect = higher value.
Assay [5] is described as follows: yeast AGP1-GFP level changes, GLN3 branch – cell-based, multiplex flow cytometry, S. cerevisiae, primary screen (AID 1887;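 active = GFP signal above the screen-wide mean plus 3 SD, that is over about 124.5% of the solvent control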;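 also: AGP1-GFP fusion strain of S. cerevisiae within a five-strain barcoded multiplex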). The settings on record: 3 h, at 10 µM, stronger effect = higher value.
The nature of assay [6]: reduced mouse 2C T cell binding to pMHC/ICAM-1 vesicles – MLPCN validation set, flow cytometry, LFA-1/ICAM-1 modulator project, pilot screen (AID 2523;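 active = response below a set limit, under 55% cells CD8-positive and vesicle-bound, and CD8 cells' 90th-percentile brightness under 279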;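 as to vesicle binding response: mean PE anti-B7-1 fluorescence of CD8+ cells relative to row control; 100% = QL9-loaded vesicles with DMSO vehicle in the same plate row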). The settings on record: 2C mouse CD8+ T cells, at 7 µM, stronger effect = lower value; double positive events: measured here: CD8+/vesicle+ event percentage.
In assay [7] the target is Integrin beta-1 (Homo sapiens) + Integrin alpha-4 (Homo sapiens) (UniProt P13612+P05556). The experiment in a line: alpha4beta1 integrin LIBS antibody binding reduction – U937 cells, HUTS-21 mAb, flow cytometry, validation set, VLA-4 allosteric modulator project, pilot screen (AID 2674;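 active = inhibition above 50%, about 3 SD of the validation set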;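 also: antibody binding induced by the VLA-4 ligand LDV present at three times its Kd; 0% = LDV ligand with antibody and no compound and 100% = antibody without LDV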). The settings on record: HUTS-21 LIBS mAb binding, at 6.7 µM, stronger effect = higher value, binding induced by LDV ligand.

Assay [8] can be described thus: calorie-restriction mimetic ROS inhibitors, yeast – validation compound set, pilot screen (AID 2706;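 active = superoxide response below 65% of plate, a cut near 3 SD across the whole screen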;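 also: yeast exposed to compound for one week at 30 degrees C before staining; 100% = mean of all compound wells on the same plate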). The settings on record: S. cerevisiae aging, superoxide DHE fluorescence; at 10 µM, stronger effect = lower value.
For assay [9], the target named is Beta-adrenergic receptor kinase 1 (Homo sapiens) (UniProt P25098). The experiment in a line: GRK2 binders displacing RNA aptamer, biochemical, validation, human GRK2, bead flow cytometry (AID 488806;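 active = aptamer binding inhibition above 30%, about 3 SD of noise from non-fluorescent compounds; inactive = inhibition at or below 30%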). The settings on record: bead-bound GRK2, FAM-aptamer displacement, at 10 µM, stronger effect = higher value.
Assay [10] addresses AP-2 complex subunit beta (Homo sapiens) (UniProt P63010). The assay is described as follows: beta-arrestin/AP2 interaction blockers – biochemical, validation set, GST-AP2 beads, flow cytometry, pilot screen (AID 504541;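 active = inhibition above 54%, about 3 SD of non-fluorescent compounds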;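 also: AP2 carries R879A mutation and is captured from E. coli lysate; bead-bound FITC arrestin peptide fluorescence measuring arrestin peptide binding to AP2; 0% = DMSO wells and 100% = excess unlabeled arrestin peptide control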). The settings on record: FITC arrestin peptide, at 10 µM, stronger effect = higher value, AP2 beta2 appendage fragment, R879A mutant.
Assay [11] can be described thus: cytosolic pH regulators acting via V-ATPase – S. cerevisiae, pHLuorin, HTS validation (AID 504600; in the data active = response above about 15%;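 also: plate controls were DMSO for no effect and reference compound for full effect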). The settings on record: V-ATPase proton transport, at 10 µM, stronger effect = higher value.
Assay [12] relates to anti-desmoglein-3 scFv antibody binding to human DSG3. The experiment in a line: blockers of pathogenic pemphigus antibody–desmoglein-3 binding – biochemical, validation compound set, bead-based, flow cytometry, pilot screen (AID 588368;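 active = binding below the plate cutoff, the plate median minus 3 SD, with a reading above zero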;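 also: signal is the median channel fluorescence of bead-bound GFP antibody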). The settings on record: Protein G beads, DSG3-Fc, scFv-GFP binding, at 10 µM, stronger effect = lower value.
Assay [13] is described as follows: Nile Red efflux blockade in pump-expressing yeast – validation compound set, multiplex, phenotypic, pilot screen (AID 588506;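 active = efflux inhibition above 0.42, the validation set average plus 4 SD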;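 also: Nile Red retained in cells so higher fluorescence means more efflux inhibition; 0 = negative control wells and 1 = enniatin B 25 µM full block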). The settings on record: S. cerevisiae pump-expressing triplex, Nile Red efflux flow cytometry; at 10 µM; stronger effect = higher value; the pumps come from Candida albicans.
Assay [14] addresses ATP-binding cassette sub-family B member 6 (Homo sapiens) (UniProt Q9NP58). The experiment in a line: blockers of ABCB6-driven porphyrin uptake – K562-ABCB6 cells, flow cytometry, validation set, pilot screen (AID 588550;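 active = inhibition above the screen-wide mean plus 3 SD, about 51%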;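 also: 0% = DMSO wells and 100% = benzethonium chloride 70 µM positive control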). The settings on record: K562-ABCB6 porphyrin accumulation, 1 h, at 10 µM, stronger effect = higher value.
A short description of assay [15]: AML differentiation inducers, ER-HoxA9 marrow cells – cell-based, GFP/MAC1 double positive, flow cytometry, validation set, primary screen (AID 588685;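 active = differentiation response of at least 50%, scaled between solvent and reference control, from cells with both markers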;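 also: compound exposure lasts four days before antibody staining and flow analysis; 0% = DMSO wells and 100% = 5 µM fulvestrant positive control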). The settings on record: stronger effect = higher value, normalized: vehicle 0, fulvestrant 100.

This note sets out measurements from PubChem BioAssay.

Inconclusive results are not listed. Calls of active or inactive are those of the source.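 The calls were made as follows, unless noted: active = GFP signal, as percent of the solvent control, above the screen mean plus 3 SD, about 149; inconclusive = no reading because the compound's own fluorescence upset strain identification; inactive = the rest.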

Integrin beta-1 (Homo sapiens) + Integrin alpha-4 (Homo sapiens), sequence (P05556 whole entry, looked up): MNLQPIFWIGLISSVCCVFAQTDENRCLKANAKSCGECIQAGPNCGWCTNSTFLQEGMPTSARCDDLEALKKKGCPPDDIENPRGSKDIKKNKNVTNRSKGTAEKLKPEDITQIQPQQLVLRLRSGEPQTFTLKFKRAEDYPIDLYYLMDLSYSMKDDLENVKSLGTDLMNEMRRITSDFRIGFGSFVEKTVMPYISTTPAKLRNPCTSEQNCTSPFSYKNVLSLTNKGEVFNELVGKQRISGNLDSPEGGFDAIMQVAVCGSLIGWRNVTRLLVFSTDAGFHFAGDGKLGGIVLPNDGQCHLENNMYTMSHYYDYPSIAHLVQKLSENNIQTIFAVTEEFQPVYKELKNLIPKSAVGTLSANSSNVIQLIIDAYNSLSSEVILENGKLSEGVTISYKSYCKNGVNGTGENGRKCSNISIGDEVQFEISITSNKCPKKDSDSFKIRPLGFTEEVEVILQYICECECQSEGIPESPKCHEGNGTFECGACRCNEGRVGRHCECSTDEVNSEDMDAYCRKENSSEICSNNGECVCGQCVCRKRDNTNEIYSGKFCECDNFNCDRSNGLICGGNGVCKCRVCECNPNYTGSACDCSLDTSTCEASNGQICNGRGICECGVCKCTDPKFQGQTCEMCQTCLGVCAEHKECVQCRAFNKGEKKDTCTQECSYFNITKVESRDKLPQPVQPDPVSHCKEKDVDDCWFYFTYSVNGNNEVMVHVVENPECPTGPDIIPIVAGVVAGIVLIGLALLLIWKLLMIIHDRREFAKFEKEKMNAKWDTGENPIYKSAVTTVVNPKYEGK
Integrin beta-1 (Homo sapiens) + Integrin alpha-4 (Homo sapiens), sequence (P13612 whole entry, looked up): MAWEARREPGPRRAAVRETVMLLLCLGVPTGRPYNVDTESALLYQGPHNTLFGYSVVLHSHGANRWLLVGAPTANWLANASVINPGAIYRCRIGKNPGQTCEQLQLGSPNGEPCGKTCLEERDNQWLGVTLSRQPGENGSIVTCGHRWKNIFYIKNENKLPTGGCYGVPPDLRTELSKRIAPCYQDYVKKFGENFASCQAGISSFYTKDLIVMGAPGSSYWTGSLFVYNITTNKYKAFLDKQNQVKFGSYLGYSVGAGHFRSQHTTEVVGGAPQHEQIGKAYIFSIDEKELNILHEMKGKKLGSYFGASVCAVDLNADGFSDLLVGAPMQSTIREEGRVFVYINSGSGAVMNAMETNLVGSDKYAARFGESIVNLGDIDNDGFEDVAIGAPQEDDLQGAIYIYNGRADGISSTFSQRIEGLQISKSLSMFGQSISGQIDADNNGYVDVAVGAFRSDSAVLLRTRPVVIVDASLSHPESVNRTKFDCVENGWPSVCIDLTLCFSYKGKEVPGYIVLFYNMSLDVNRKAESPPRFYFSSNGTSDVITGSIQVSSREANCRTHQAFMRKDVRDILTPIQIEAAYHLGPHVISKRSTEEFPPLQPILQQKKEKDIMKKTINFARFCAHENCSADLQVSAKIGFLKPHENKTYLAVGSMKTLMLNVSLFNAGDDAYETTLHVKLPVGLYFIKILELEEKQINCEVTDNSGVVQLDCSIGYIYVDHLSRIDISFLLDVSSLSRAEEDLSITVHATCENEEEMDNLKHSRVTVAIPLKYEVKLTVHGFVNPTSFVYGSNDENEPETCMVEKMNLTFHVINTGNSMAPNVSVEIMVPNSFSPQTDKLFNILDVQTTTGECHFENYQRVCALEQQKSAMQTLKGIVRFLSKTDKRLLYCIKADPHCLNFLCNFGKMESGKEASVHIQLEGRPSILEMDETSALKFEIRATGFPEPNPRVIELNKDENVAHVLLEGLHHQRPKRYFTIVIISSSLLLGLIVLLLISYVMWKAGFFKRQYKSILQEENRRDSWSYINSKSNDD
ATP-binding cassette sub-family B member 6 (Homo sapiens), sequence (Q9NP58 whole entry, looked up): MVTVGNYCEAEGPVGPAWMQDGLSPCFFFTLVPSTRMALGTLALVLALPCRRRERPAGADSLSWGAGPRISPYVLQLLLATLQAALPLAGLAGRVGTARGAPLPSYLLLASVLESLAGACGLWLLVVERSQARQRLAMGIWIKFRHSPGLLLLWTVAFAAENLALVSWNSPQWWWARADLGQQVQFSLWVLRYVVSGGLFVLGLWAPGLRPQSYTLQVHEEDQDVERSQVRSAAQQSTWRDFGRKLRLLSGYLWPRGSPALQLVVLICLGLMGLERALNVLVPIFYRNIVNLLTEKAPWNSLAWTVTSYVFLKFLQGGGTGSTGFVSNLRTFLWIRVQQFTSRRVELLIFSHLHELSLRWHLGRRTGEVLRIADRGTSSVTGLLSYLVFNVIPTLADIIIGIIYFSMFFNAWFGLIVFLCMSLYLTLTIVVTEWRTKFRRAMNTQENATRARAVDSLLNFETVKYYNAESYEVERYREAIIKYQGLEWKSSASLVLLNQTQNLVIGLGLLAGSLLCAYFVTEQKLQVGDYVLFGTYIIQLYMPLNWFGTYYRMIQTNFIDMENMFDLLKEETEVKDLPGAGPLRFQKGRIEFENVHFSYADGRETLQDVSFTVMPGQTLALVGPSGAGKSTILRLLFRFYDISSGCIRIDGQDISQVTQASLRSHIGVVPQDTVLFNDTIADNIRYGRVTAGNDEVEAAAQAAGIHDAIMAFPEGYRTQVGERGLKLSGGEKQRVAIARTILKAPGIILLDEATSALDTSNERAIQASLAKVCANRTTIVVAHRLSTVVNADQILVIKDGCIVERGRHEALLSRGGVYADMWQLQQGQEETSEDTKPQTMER
AP-2 complex subunit beta (Homo sapiens), sequence (P63010 whole entry, looked up, the tested form may be a part, one chain of several): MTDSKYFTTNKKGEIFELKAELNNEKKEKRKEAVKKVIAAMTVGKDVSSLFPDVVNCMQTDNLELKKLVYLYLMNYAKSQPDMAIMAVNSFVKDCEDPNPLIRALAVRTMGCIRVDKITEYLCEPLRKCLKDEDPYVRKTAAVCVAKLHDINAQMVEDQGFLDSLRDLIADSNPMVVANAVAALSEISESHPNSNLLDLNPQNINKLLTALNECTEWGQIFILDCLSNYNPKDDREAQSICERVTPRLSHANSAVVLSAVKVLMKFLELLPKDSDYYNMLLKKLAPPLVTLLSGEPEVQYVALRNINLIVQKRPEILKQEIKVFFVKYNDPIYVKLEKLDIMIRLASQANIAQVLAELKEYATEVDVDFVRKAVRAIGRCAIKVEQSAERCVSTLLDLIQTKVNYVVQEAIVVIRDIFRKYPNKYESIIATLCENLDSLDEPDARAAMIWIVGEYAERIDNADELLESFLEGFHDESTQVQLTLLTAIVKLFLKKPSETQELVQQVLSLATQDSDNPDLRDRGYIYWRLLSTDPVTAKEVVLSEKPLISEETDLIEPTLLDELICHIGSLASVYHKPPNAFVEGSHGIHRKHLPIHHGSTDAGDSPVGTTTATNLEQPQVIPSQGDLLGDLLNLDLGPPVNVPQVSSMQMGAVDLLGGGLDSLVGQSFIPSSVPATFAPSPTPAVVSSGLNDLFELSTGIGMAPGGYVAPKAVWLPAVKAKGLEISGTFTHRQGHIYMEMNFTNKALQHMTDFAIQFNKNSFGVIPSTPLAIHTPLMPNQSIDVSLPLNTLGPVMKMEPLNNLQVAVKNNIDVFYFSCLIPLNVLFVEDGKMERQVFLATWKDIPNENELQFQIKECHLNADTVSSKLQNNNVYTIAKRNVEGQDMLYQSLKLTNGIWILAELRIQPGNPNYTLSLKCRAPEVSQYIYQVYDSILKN
Beta-adrenergic receptor kinase 1 (Homo sapiens), sequence (P25098 whole entry, looked up): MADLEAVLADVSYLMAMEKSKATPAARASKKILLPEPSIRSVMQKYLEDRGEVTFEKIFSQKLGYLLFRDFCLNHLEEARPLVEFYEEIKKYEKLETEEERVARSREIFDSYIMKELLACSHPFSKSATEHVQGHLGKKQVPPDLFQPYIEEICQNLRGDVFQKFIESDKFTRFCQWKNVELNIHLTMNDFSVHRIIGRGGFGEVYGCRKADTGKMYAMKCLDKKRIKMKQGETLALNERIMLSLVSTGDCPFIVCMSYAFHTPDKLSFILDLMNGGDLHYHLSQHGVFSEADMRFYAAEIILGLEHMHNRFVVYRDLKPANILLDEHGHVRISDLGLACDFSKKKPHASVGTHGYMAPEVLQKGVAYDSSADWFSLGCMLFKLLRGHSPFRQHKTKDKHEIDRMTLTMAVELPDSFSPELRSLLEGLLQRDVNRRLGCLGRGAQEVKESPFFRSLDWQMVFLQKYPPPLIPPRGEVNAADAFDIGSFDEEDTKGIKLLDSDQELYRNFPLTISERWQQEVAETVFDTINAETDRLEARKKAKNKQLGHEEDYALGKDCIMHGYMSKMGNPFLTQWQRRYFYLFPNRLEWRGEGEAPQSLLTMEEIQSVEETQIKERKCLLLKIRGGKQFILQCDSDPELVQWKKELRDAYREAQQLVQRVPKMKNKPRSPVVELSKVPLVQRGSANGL

As to `COc1ccc(CCNC(=S)NC(=O)/C=C/c2ccc(C)cc2)cc1OC`, the percent of DMSO control GFP in assay [1] was 101% (inactive). Also, the results for the GFP response vs DMSO in assay [2] and in assay [4] were 107% (inactive) and 103% (inactive), respectively. The percent response of DMSO control in assay [3] is 106% (inactive). Further, the GFP response, % of DMSO in assay [5] is 95.4% (inactive). For the same molecule, the double positive events in [6] came to 51.6%. Moreover, the vesicle binding response in assay [6] was 136% (inactive). Further, the inhibition (usually the drop in the measured response relative to a control, in per cent) in assay [7] was 3.49% (inactive); in assay [10] it was 13.3% (inactive); in [14] it was 4% (inactive). Besides, in assay [8], the superoxide response (% of plate) was 98.2% (inactive). Also, the aptamer binding inhibition in assay [9] was 2% (inactive). For the same molecule, in [11], the response was -1.1% (inactive). Also, the binding (% of control) in assay [12] is 106% (inactive). Besides, the efflux inhibition (fraction of control) in assay [13] was 0.22 (inactive). Also, the differentiation response in [15] is -8.27% (inactive).

On to `COC(=O)c1cc(-c2ccc(C)o2)nc2ccccc12`, for which the percent of DMSO control GFP in assay [1] was 101% (inactive). Further, the GFP response vs DMSO in assay [2] was 95.9% (inactive); in assay [4] it was 109% (inactive). In assay [3], the percent response of DMSO control was 93.9% (inactive). Besides, the GFP response, % of DMSO in [5] was 78.2% (inactive). Also, the double positive events in assay [6] was determined as 45.1%. Moreover, the vesicle binding response in [6] was 76.1% (inactive). The inhibition in [7] is -21.7% (inactive); in assay [10] it was 3.96% (inactive); in assay [14] it was 10% (inactive). In assay [8], the superoxide response (% of plate) is 109% (inactive). For the same molecule, the aptamer binding inhibition in assay [9] is 5% (inactive). Further, the response in [11] is 2% (inactive). Moreover, the binding (% of control) in assay [12] is 108% (inactive). For the same molecule, in assay [13], the efflux inhibition (fraction of control) is 0.94 (active). Further, the differentiation response in [15] is -8.27% (inactive).

For the molecule `CN(CCc1cnn(C)c1)Cc1nc(CC2CC2)no1`, the percent of DMSO control GFP in assay [1] was 101% (inactive). Moreover, the GFP response vs DMSO is 101% (inactive) in assay [2] and 105% (inactive) in assay [4]. The percent response of DMSO control in assay [3] was 110% (inactive). The GFP response, % of DMSO in [5] was 105% (inactive). In assay [6], this molecule yielded a double positive events of 58.1%. Also, the vesicle binding response in assay [6] is 194% (inactive). In addition, the results for the inhibition in [7], in [10] and in [14] were -11.4% (inactive), 23.6% (inactive) and 8% (inactive), respectively. In addition, the superoxide response (% of plate) in [8] was 106% (inactive). Besides, the aptamer binding inhibition in [9] is 2% (inactive). Further, in assay [11], the response is -2.33% (inactive). Moreover, in assay [12], the binding (% of control) was 104% (inactive). Moreover, the efflux inhibition (fraction of control) in assay [13] is -0.16 (inactive). In addition, in assay [15], the differentiation response is -9.89% (inactive).

For `CN1CCCC(OC(=O)c2ccc3c(c2)OCCO3)C1` (stereo not given), the percent of DMSO control GFP in assay [1] is 101% (inactive). The values for the GFP response vs DMSO in assay [2] and in assay [4] were 106% (inactive) and 82.3% (inactive), respectively. In addition, the percent response of DMSO control in assay [3] is 108% (inactive). Besides, in assay [5], the GFP response, % of DMSO is 96.3% (inactive). In [6], this molecule showed a double positive events of 58.8%. Also, the vesicle binding response in assay [6] was 175% (inactive). The inhibition was -8.64% (inactive) in assay [7], 2.71% (inactive) in assay [10] and 8% (inactive) in assay [14]. The superoxide response (% of plate) in assay [8] is 100% (inactive). The aptamer binding inhibition in [9] was 0% (inactive). The response in assay [11] is -2.88% (inactive). For the same molecule, the binding (% of control) in assay [12] is 96% (inactive). Moreover, in assay [13], the efflux inhibition (fraction of control) is 0.41 (inactive). Also, the differentiation response in [15] is 1.41% (inactive).

As for `OCCN1CCN(CCCN2c3ccccc3Sc3ccc(Cl)cc32)CC1`, the percent of DMSO control GFP in assay [1] is 104% (inactive). The GFP response vs DMSO in [2] is 104% (inactive); in assay [4], 112% (inactive). The percent response of DMSO control in [3] was 100% (inactive). The GFP response, % of DMSO in assay [5] is 121% (inactive). Further, in assay [6], the double positive events turned out to be 64.3%. Also, the vesicle binding response in assay [6] was 268% (inactive). The inhibition in [7] was 68.7% (active); in assay [10], 29.9% (inactive); in assay [14] it was -3% (inactive). In addition, the superoxide response (% of plate) in [8] was 111% (inactive). Moreover, in assay [9], the aptamer binding inhibition was -10% (inactive). The response in [11] was 5.46% (inactive). In assay [12], the binding (% of control) was 115% (inactive). For the same molecule, in assay [13], the efflux inhibition (fraction of control) was 0.71 (active). For the same molecule, in [15], the differentiation response was -11.9% (inactive).
